{"source": "PubChem BioAssay", "data": [{"test": "resazurin metabolic signal in HepG2 cells – cell-based, resazurin fluorescence, 24 h, PK04 Diversity Set, profiling panel (AID 1172); further: test concentration not given here", "details": "HepG2 viability, higher = more signal", "values": [{"compound": "COC(=O)[C@H](C)NC(=O)CCC1CC(OC(=O)NCc2cccc3ccccc23)CC2(CCCC(COC(=O)NCCc3ccccc3OC)O2)O1", "note": "(stereo partly specified)", "z-score": -0.0725}, {"compound": "CO[C@@H](C(C)C)[C@@H](C)C1OC(=O)CC1O", "note": "(stereo partly specified)", "z-score": -0.544}, {"compound": "COc1ccc(COC(=O)NN=C2C[C@@H](O)[C@@H](O)[C@@H]3[C@@H]4C(=O)N(C[C@@H]5CCCO5)C(=O)[C@@H]4CC[C@H]23)cc1", "z-score": -0.161}, {"compound": "COC(=O)[C@H](C)NC(=O)CCC1CC(OC(=O)NCCc2ccc(F)cc2)CC2(CCCC(COC(=O)NCCc3ccccc3OC)O2)O1", "note": "(stereo partly specified)", "z-score": 0.185}, {"compound": "CON=C(C)CCN1CCCCc2nc(C)c(C)cc21", "z-score": -0.18}, {"compound": "CC(C)C(=O)N[C@H]1CCCN1C(=O)C=Cc1ccccc1", "z-score": -0.274}, {"compound": "C#CCCCON=C1C[C@@H](O)[C@@H](O)[C@@H]2[C@@H]3C(=O)N(C[C@@H]4CCCO4)C(=O)[C@@H]3CC[C@@H]12", "z-score": 0.475}, {"compound": "COc1ccc(COC(=O)NN=C2C[C@@H](O)[C@@H](O)[C@@H]3[C@@H]4C(=O)N(C5CCCCC5)C(=O)[C@@H]4CC[C@@H]23)cc1", "z-score": -0.578}, {"compound": "CCOC(=O)[C@H](CC(C)C)NC(=O)CCC1CC(OC(=O)NCc2ccc3c(c2)OCO3)CC2(CCCC(COC(=O)NCCc3ccc(Cl)cc3)O2)O1", "note": "(stereo partly specified)", "z-score": 0.538}, {"compound": "CC(CCC(=O)OC[C@H]1O[C@H](C#Cc2ccccc2)C=C[C@@H]1Oc1ccc(C)cc1)=NO[C@@H](C)c1cc(-c2c(C)cc(C)cc2C)no1", "z-score": -0.53}, {"compound": "COC(=O)[C@H](C)NC(=O)CC=C[C@@H](C)[C@@H]1C=C[C@H](O)[C@@H](CO)O1", "z-score": -0.261}, {"compound": "C[C@H]1CC[C@@H](C(=O)O)N[C@@H]1c1cccc(N2CCCC2=O)c1", "z-score": 0.672}, {"compound": "CO[C@@H]1[C@H](O)CO[C@H]1C=Cc1ccccc1", "z-score": -1.01}, {"compound": "COC(=O)[C@H](C)NC(=O)CCC1CC(OC(=O)NCCc2ccc(F)cc2)CC2(CCCC(COC(=O)NCc3ccccc3)O2)O1", "note": "(stereo partly specified)", "z-score": 0.445}, {"compound": "CC(C)CON=C1C[C@@H](O)[C@@H](O)[C@@H]2[C@@H]3C(=O)N(c4ccc(F)cc4F)C(=O)[C@@H]3CC[C@@H]12", "z-score": 0.372}, {"compound": "O=C1C=C[C@@H](O)[C@@H]2[C@@H]3C(=O)N(Cc4ccc5c(c4)OCO5)C(=O)[C@@H]3CC[C@@H]12", "z-score": -0.557}, {"compound": "CC[C@@H](c1ccccc1)n1c(=O)n2n(c1=O)[C@H]1[C@H](O)[C@@H]3O[C@@H]3C(=NOCc3ccccc3)[C@H]1CC2", "z-score": -1.67}, {"compound": "CC(=O)OC[C@H]1O[C@H](CC=NOC[C@@H](O)COCc2ccco2)C=C[C@@H]1OC(C)=O", "z-score": -0.13}, {"compound": "C[C@H]1C=CCC(=O)OC[C@H](C)C(=O)N2CCC[C@H]2C(=O)OC1", "z-score": 0.976}, {"compound": "CC(C)CON=C1C[C@@H](O)[C@@H](O)[C@@H]2[C@@H]3C(=O)N(Cc4ccc5c(c4)OCO5)C(=O)[C@@H]3CC[C@@H]12", "z-score": 0.344}, {"compound": "CCOC(=O)CCN1C(=O)[C@H]2[C@H]3[C@H](O)[C@H](O)CC(=NNC(=O)OCC)[C@H]3CC[C@H]2C1=O", "z-score": -0.207}, {"compound": "CC(=O)OC[C@H]1O[C@@H](ON=C2[C@H]3CCn4c(=O)n(-c5ccccc5)c(=O)n4[C@H]3[C@H](O)[C@@H]3O[C@H]23)[C@H](OC(C)=O)[C@@H](OC(C)=O)[C@@H]1OC(C)=O", "z-score": -0.779}, {"compound": "CCOC(=O)[C@H](CC(C)C)NC(=O)CCC1CC(OC(=O)NCc2ccc3c(c2)OCO3)CC2(CCCC(COC(=O)NCCOC)O2)O1", "note": "(stereo partly specified)", "z-score": 1.22}, {"compound": "O=C1C[C@@H](O)[C@@H](O)[C@@H]2[C@@H]3C(=O)N(c4ccc(F)cc4F)C(=O)[C@@H]3CC[C@H]12", "z-score": -0.635}, {"compound": "CCOC(=O)CCN1C(=O)[C@H]2[C@@H]3C(=CC[C@H]2C1=O)C(=O)[C@H]1O[C@H]1[C@H]3O", "z-score": -0.423}, {"compound": "O=C1CCCC=C1C(O)C1CCCCC1", "note": "(stereo unspecified)", "z-score": -0.075}, {"compound": "CCN1C(=O)[C@H]2[C@H]3[C@H](O)[C@H](O)CC(=NOC[C@@H](O)[C@H]4O[C@@H]5OC(C)(C)O[C@@H]5[C@H]4O)[C@@H]3CC[C@H]2C1=O", "z-score": -1.27}, {"compound": "COc1ccc(COC(=O)NN=C2C[C@@H](O)[C@@H](O)[C@@H]3[C@@H]4C(=O)N(Cc5ccccc5)C(=O)[C@@H]4CC[C@@H]23)cc1", "z-score": 1.13}, {"compound": "C[C@H]1CC[C@H]2C(=O)OC(COc3ccc(C(C)(C)C)cc3)CN2[C@@H]1c1ccc(Br)cc1", "note": "(stereo partly specified)", "z-score": 0.272}, {"compound": "COCCNC(=O)OCC1CCCC2(CC(OC(=O)NCc3cccc4ccccc34)CC(CCC(=O)N[C@@H](C)C(=O)OC)O2)O1", "note": "(stereo partly specified)", "z-score": 1.77}, {"compound": "CC(C)CON=C1[C@H]2CCn3c(=O)n(C)c(=O)n3[C@H]2[C@H](O)[C@@H]2O[C@H]12", "z-score": -0.423}, {"compound": "CO[C@H]1COC(=O)[C@H](CCSC)NC(=O)CC=C[C@@H](C)[C@H](OC)COC(=O)[C@@H](OCc2ccccc2)C=C[C@@H]1C", "z-score": 0.81}, {"compound": "CC(CCN1CCCCc2nc(C)c(C)cc21)=NOC[C@@H](O)[C@H]1O[C@@H]2OC(C)(C)O[C@@H]2[C@H]1O", "z-score": -0.825}, {"compound": "CC(C)(C)N1C(=O)[C@H]2[C@H]3[C@H](O)[C@H](O)CC(=NOC[C@@H](O)COCc4ccco4)[C@@H]3CC[C@H]2C1=O", "z-score": -0.28}, {"compound": "C=CC[C@@H]1C=C[C@H](ON=C2C[C@@H](O)[C@@H](O)[C@@H]3[C@@H]4C(=O)N(CC)C(=O)[C@@H]4CC[C@@H]23)[C@@H](CO)O1", "z-score": -1.05}, {"compound": "CCOC(=O)NN=C1C[C@@H](O)[C@@H](O)[C@@H]2[C@@H]3C(=O)N(CC)C(=O)[C@@H]3CC[C@H]12", "z-score": -0.635}]}]}
